The source made the active and inactive calls. Rule for the calls: active = hit-call score of the fitted dose curve at least 0.9, where 1 is the maximum; inactive = score below 0.9.

A short description of experiment [1]: ATG_CRE_CIS: Attagene CIS-FACTORIAL HepG2 Assay for human cAMP Responsive Element (CRE) binding protein 3 (AID 2282926). As to conditions: HepG2 CRE cis-reporter, Attagene multiplexed mRNA; actives raise or lower the signal. The method in brief:
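Human liver HepG2, transient MRTU transfection, 24 h compound exposure. Total RNA → oligo(dT) RT → PCR → 6-FAM primer extension → HpaI cut → CE. Activity called both directions vs DMSO.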

Experiment [2] concerns the target CCAAT/enhancer-binding protein beta (Homo sapiens) (UniProt P17676). Nature of the experiment: ATG_C_EBP_CIS: Attagene CIS-FACTORIAL HepG2 Assay for human CCAAT/Enhancer Binding Protein (C/EBP) beta (AID 2282927). As to conditions: HepG2 Attagene cis-factorial transcription factor reporter; actives raise or lower the signal. The method in brief:
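Transiently transfected HepG2 (MRTU library, endogenous TF-driven promoters); 24 h dosing; total RNA → oligo(dT) RT → PCR → 6-FAM primer extension → HpaI digest → CE; fit bidirectionally vs DMSO.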

Experiment [3] in a line: ATG_CMV_CIS: Attagene CIS-FACTORIAL HepG2 Assay for human CMV (Internal Marker) (AID 2282928).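 Note: endpoint acts as a background internal control marker rather than a target.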 The note with it: HepG2 CMV promoter reporter, transcription factor profiling; actives raise or lower the signal. The method in brief:
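CMV internal-marker background readout in transiently transfected HepG2 cells bearing cis-regulated reporter units. Reporter mRNA is measured 24 h after dosing by RT-PCR and capillary electrophoresis, with bidirectional fitting against DMSO.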

Experiment [4] is described as follows: ATG_DR4_LXR_CIS: Attagene CIS-FACTORIAL HepG2 Assay for human Liver X Receptor (LXR), DR4 submotif (AID 2282929). As to conditions: HepG2 Attagene DR4 cis-reporter, mRNA transcription; actives raise or lower the signal. A digest of the protocol:
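HepG2 cells transiently transfected with cis-promoter-driven multiplexed reporter units (DR4 element) were dosed for 24 h. Reporter mRNA was quantified by RT-PCR, fluorescent primer extension, HpaI digestion and capillary electrophoresis; bidirectional fitting versus DMSO baseline.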

Experiment [5] is described as follows: ATG_AP_1_CIS: Attagene CIS-FACTORIAL HepG2 Assay for human Activator Protein 1 (AP-1) (AID 2282931). As to conditions: HepG2 Attagene cis-factorial AP-1 reporter mRNA; actives raise or lower the signal. The method in brief: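 HepG2 cells transiently transfected with cis-element-driven multiplex reporter units; 24 h compound exposure. Reporter mRNA quantified by RT-PCR, FAM-labelled fragments resolved by capillary electrophoresis; bidirectional fit versus DMSO baseline.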

Experiment [6] is described as follows: ATG_AP_2_CIS: Attagene CIS-FACTORIAL HepG2 Assay for human Activator Protein 2 (AP-2) (AID 2282932). The note with it: HepG2 AP-2 cis-reporter, Attagene transcription factor profiling; actives raise or lower the signal. The method in brief:
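Multiplexed mRNA reporter assay in HepG2: cis-regulated units report endogenous factor activity after 24 h treatment. Fluorescence from capillary electrophoresis of RT-PCR products gives the signal, with DMSO as baseline.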

Experiment [7] is described as follows: ATG_BRE_CIS: Attagene CIS-FACTORIAL HepG2 Assay for human Bone Morphogenetic Protein (BMP) Response Element (BRE) (AID 2282933). As to conditions: HepG2 BMP response element reporter, Attagene transcription factor profiling; actives raise or lower the signal. A digest of the protocol: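 After a 24 h chemical treatment, transiently transfected HepG2 cells were lysed for RNA; reporter transcripts were quantified by fluorescent RT-PCR and capillary electrophoresis, normalised to DMSO.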

Experiment [8] deals with Transcription factor E2F1 (Homo sapiens) (UniProt Q01094). The experiment can be described thus: ATG_E2F_CIS: Attagene CIS-FACTORIAL HepG2 Assay for human E2F Transcription Factor 1 (AID 2282935). As to conditions: HepG2 Attagene cis-reporter, E2F reporter RNA transcripts; actives raise or lower the signal. A digest of the protocol: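 Measures reporter transcript levels via RT-PCR with capillary electrophoresis detection in HepG2 cells harboring cis-regulated reporter units; 24 h post-dose; bidirectional curve fitting with DMSO as baseline.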
Transcription factor E2F1 (Homo sapiens), sequence (Q01094 whole entry, looked up): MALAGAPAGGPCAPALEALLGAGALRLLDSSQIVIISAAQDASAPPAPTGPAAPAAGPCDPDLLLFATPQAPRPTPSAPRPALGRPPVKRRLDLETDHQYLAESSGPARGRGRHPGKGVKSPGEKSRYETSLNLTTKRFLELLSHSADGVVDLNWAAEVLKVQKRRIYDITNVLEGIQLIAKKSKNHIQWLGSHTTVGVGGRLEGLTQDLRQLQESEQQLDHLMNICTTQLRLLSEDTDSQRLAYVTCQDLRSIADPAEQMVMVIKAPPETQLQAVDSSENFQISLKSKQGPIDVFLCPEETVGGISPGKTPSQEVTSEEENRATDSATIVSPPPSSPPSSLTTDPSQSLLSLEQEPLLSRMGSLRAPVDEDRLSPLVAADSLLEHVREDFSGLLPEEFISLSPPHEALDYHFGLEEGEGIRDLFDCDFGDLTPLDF

Experiment [9] is described as follows: ATG_E_Box_CIS: Attagene CIS-FACTORIAL HepG2 Assay for human Enhancer Box (E-box) (AID 2282936). As to conditions: HepG2 E-box cis-reporter transcription, actives raise or lower the signal. The method in brief:
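First, HepG2 cells receive multiple cis-regulated reporter constructs by transient transfection. Next, chemicals are applied for 24 h. Finally, reporter mRNA is quantified via RT-PCR and capillary electrophoresis, with DMSO as baseline.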

Experiment [10] is described as follows: ATG_M_61_CIS: Attagene CIS-FACTORIAL HepG2 Assay for M61 Transcription Factor (Internal Marker) (AID 2282937). As to conditions: HepG2 Attagene CIS-FACTORIAL M61 internal marker reporter; actives raise or lower the signal. The method in brief: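 HepG2 cells transiently transfected with cis-element-driven multiple reporter transcription units, dosed for 24 h. Reporter mRNA measured by RT-PCR, 6-FAM primer-extension labelling, HpaI digestion and capillary electrophoresis; bidirectional fit versus DMSO baseline.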

A short description of experiment [11]: ATG_EGR_CIS: Attagene CIS-FACTORIAL HepG2 Assay for human Early Growth Response 1 (EGR1) (AID 2282938). As to conditions: HepG2 Attagene CIS-FACTORIAL EGR reporter mRNA; actives raise or lower the signal. The method in brief: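 HepG2 cells transiently transfected with cis-promoter-driven multiplexed reporter transcription units; reporter mRNA measured 24 h after compound dosing by RT-PCR, 6-FAM primer extension, HpaI digestion and capillary electrophoresis. Bidirectional fit versus DMSO baseline.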

A short description of experiment [12]: ATG_Ets_CIS: Attagene CIS-FACTORIAL HepG2 Assay for human Erythroblast Transformation Specific (ETS) (AID 2282941). As to conditions: HepG2 ETS cis-reporter transcription, actives raise or lower the signal. A digest of the protocol: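 HepG2 cells transfected with multiple cis-regulated reporter units measuring endogenous ETS-driven transcription, 24 h after dosing. Reporter mRNA quantified by RT-PCR with capillary electrophoresis; bidirectional fit relative to DMSO.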

Experiment [13] is described as follows: ATG_FoxO_CIS: Attagene CIS-FACTORIAL HepG2 Assay for human Forkhead box O (FoxO) (AID 2282943). As to conditions: HepG2 Attagene cis-reporter, FoxO element, mRNA; actives raise or lower the signal. A digest of the protocol: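 Read-out: fluorescence of 6-FAM-labelled reporter cDNA fragments resolved by capillary electrophoresis. Transiently transfected HepG2 cells were dosed for 24 h; activity fitted in both directions relative to DMSO controls.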

Experiment [14] in a line: ATG_GATA_CIS: Attagene CIS-FACTORIAL HepG2 Assay for human GATA Binding Protein (AID 2282944). As to conditions: HepG2 GATA cis-element reporter, Attagene multiplex mRNA; actives raise or lower the signal. The method in brief: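 Measures endogenous transcription factor-driven reporter mRNA in HepG2 cells transiently carrying cis-regulated constructs. 24 h dosing; RNA via oligo(dT) reverse transcription, PCR, HpaI digestion, capillary electrophoresis; fitted relative to DMSO.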

The nature of experiment [15]: ATG_GLI_CIS: Attagene CIS-FACTORIAL HepG2 Assay for human Zinc Finger Protein GLI1 (AID 2282945). The note with it: HepG2, Attagene cis-factorial reporter mRNA, GLI element; actives raise or lower the signal. The method in brief: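 Transiently transfected HepG2 cells report endogenous transcription factor activity via cis-element-driven reporter units. After 24 h compound exposure, reporter mRNA was measured by RT-PCR with capillary electrophoresis; bidirectional fitting against DMSO baseline.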

Experiment [16] is described as follows: ATG_ISRE_CIS: Attagene CIS-FACTORIAL HepG2 Assay for human Interferon Regulatory Factor 1 (IRF1) binding to an Interferon-Stimulated Response Element (ISRE) (AID 2282948). The note with it: HepG2 ISRE cis-reporter (Attagene), mRNA transcription readout; actives raise or lower the signal. The method in brief: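 Transiently transfected HepG2 cells carrying cis-element reporter units, dosed 24 hours. Reporter mRNA quantified by RT-PCR, fluorescent primer extension, HpaI digestion and capillary electrophoresis. Bidirectional fitting relative to DMSO.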

The nature of experiment [17]: ATG_M_32_CIS: Attagene CIS-FACTORIAL HepG2 Assay for M32 Transcription Factor (Internal Marker) (AID 2282949).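 Note: background control marker of the multiplexed CIS panel rather than a real target.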 As to conditions: HepG2 Attagene cis-factorial M32 reporter, mRNA; actives raise or lower the signal. A digest of the protocol:
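Following 24 h chemical exposure of HepG2 cells transiently expressing cis-promoter reporter constructs, reporter transcript levels were determined by RT-PCR with fluorescent labelling and capillary electrophoresis, then fitted bidirectionally against DMSO.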

A short description of experiment [18]: ATG_M_06_CIS: Attagene CIS-FACTORIAL HepG2 Assay for M06 Transcription Factor (Internal Marker) (AID 2282950). The note with it: HepG2 Attagene CIS-FACTORIAL M06 internal marker reporter; actives raise or lower the signal. A digest of the protocol: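 One of many multiplexed endpoints: HepG2 reporter mRNA after 24 h dosing, detected by RT-PCR and capillary electrophoresis fluorescence; gain or loss of signal analysed against DMSO.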

Experiment [19] deals with Paired box protein Pax-6 (Homo sapiens) (UniProt P26367). The experiment can be described thus: ATG_Pax6_CIS: Attagene CIS-FACTORIAL HepG2 Assay for human Paired Box 6 (PAX6) (AID 2282956). As to conditions: HepG2 CIS-FACTORIAL PAX6 reporter transcription, RNA readout; actives raise or lower the signal. A digest of the protocol: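 HepG2 cells transiently transfected with cis-promoter-driven multiplexed reporter units sensing endogenous transcription factor activity; 24 h chemical exposure. Reporter mRNA quantified by RT-PCR, 6-FAM labelling, HpaI digestion and capillary electrophoresis; bidirectional fit versus DMSO baseline.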
Paired box protein Pax-6 (Homo sapiens), sequence (P26367 whole entry, looked up): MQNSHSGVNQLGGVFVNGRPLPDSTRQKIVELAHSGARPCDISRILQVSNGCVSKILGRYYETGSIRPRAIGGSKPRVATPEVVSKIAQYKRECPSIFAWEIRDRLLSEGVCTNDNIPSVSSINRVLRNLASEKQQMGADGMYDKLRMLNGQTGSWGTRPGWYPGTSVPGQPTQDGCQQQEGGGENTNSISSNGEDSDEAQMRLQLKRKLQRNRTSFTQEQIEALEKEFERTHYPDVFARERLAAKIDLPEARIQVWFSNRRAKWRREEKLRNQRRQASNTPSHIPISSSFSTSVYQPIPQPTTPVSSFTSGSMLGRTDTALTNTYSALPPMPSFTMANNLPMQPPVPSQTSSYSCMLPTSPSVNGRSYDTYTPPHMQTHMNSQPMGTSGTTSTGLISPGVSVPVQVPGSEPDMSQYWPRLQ

A short description of experiment [20]: ATG_PXRE_CIS: Attagene CIS-FACTORIAL HepG2 Assay for human Pregnane X Receptor Element (PXRE) (AID 2282957). As to conditions: HepG2 Attagene CIS-FACTORIAL PXRE reporter, mRNA; actives raise or lower the signal. A digest of the protocol:
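Transfect HepG2 with MRTUs (cis promoter elements); dose chemical, incubate 24 h; isolate RNA, RT with oligo(dT), PCR, 6-FAM label, HpaI cut, CE. Gain/loss fit vs DMSO.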

CCAAT/enhancer-binding protein beta (Homo sapiens), sequence (P17676 whole entry, looked up): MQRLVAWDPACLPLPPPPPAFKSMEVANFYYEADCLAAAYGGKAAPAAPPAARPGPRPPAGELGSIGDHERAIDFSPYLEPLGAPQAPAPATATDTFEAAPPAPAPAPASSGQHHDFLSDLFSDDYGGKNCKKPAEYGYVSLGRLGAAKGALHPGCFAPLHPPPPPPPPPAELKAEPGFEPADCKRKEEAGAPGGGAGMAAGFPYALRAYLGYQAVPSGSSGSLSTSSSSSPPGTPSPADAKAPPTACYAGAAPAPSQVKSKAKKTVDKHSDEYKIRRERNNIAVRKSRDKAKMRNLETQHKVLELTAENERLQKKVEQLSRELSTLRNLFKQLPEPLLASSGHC

For `CCCCCC[C@@H](O)C/C=C\CCCCCCCC(=O)O`, the outcome in experiment [1], in experiment [3], in [6], in experiment [10], in experiment [11] and in experiment [12] was inactive. The compound was called inactive in [15], in experiment [16], in [17], in experiment [18], in experiment [19] and in [20]. Also, the AC50 (as a rule, the concentration giving half of the maximal activity seen) in experiment [2] is 77 µM (active); in experiment [4], 70.4 µM (active); in experiment [5] it was 71.8 µM (active); in [7] it was 139 µM (active); in experiment [8] it was 177 µM (active); in [9], 170 µM (active). The AC50 in experiment [13] is 156 µM (active); in experiment [14], 165 µM (active).
Take `CC/C=C\CC/C=C/C(OCC)OCC`: the call in [1], in experiment [2], in experiment [4], in experiment [5], in [6] and in experiment [7] was inactive. The outcome in [8], in experiment [9], in [10], in experiment [11], in [13] and in experiment [14] was inactive. Moreover, the compound was classed as inactive in [15], in experiment [17], in experiment [18] and in [19]. The AC50 in experiment [3] is 150 µM (active); in experiment [12], 100 µM (active); in experiment [16] it was 142 µM (active); in experiment [20], 4.02 µM (active).
With `COc1cccc(OC)c1C(=O)O`, the outcome in experiment [1], in experiment [2], in [3], in [4], in [5] and in experiment [6] was inactive. For the same compound, the result in experiment [7], in [8], in [9], in experiment [10], in [11] and in experiment [12] was inactive. Further, the outcome in [13], in experiment [14], in experiment [15], in [16], in [17] and in experiment [18] was inactive. In addition, the compound was classed as inactive in experiment [19] and in [20].
For the compound `Clc1ccccn1`, the call in experiment [1], in experiment [2], in experiment [3], in experiment [4], in [5] and in experiment [6] was inactive. In addition, the result in experiment [7], in [8], in [9], in [10], in experiment [11] and in experiment [12] was inactive. Also, the compound was called inactive in experiment [13], in [14], in experiment [15], in experiment [16], in [17] and in [18]. Also, the compound was called inactive in experiment [19] and in experiment [20].

For the origin of these results see PubChem BioAssay (EPA / NIEHS).
